Data taken from PubChem BioAssay AID1036 (National Center for Advancing Translational Sciences (NCATS), 2008).
Records with an inconclusive call do not appear. The source made the active and inactive calls. Calls follow the shape of the full dose curve.

Experiment: NSCLC 1 Cell Viability Secondary Assay for qHTS Assay for Epigenetic Modulator
Details: NSCLC 1 cells viability, MTS absorbance, 4 days
Source text: NIH Molecular Libraries Screening Centers Network [MLSCN] NIH Chemical Genomics Center [NCGC] MLSCN Grant: 1 X01 MH079860-01 Assay Provider: Elisabeth D. Martinez, University of Texas SW Medical Center NCGC Assay Overview: This secondary assay characterizes selected actives identified in the qHTS of the Locus Derepression (LDR) assay (PubChem AID 597). The LDR assay detects the derepression of a GFP reporter that is stably integrated in a region of the genome of murine c127i mammary cells that is presumably silenced. Compounds that cause derepression of the locus to express GFP are identified by enumerating GFP positive cells using a laser-scanning microplate cytometer. […] NSCLC 1 cell viability was measured using Cell Titer 96 AQueous One (Promega), an assay which detects the ability of metabolically active cells to reduce a tetrazolium salt substrate (MTS), into a soluble formazan product that can be measured by colorimetry.
NCGC Assay Protocol Summary NSCLC 1 cells were plated in 96-well flat bottom tissue culture dishes (Corning) and grown overnight at 37 C and 5% CO2, then treated with compounds, incubated 4 days, and assayed for viability using the Cell Titer 96 AQueous One kit (Promega) according to the manufacturer's protocol. Absorbance at 490 nm and 650 nm (reference) was measured by a Spectra Max (Molecular Devices). […]

## CN1CSC(=S)N(C)C1
  outcome: inactive
